SMILES strings stand for the structures. Calls of active or inactive are those of the source.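 How the source made its calls, unless noted: active means superoxide response below 65% of plate, a cut near 3 SD across the whole screen; inactive means the rest.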

Assay [1] is described as follows: reduced mouse 2C T cell binding to pMHC/ICAM-1 vesicles – MLPCN validation set, flow cytometry, LFA-1/ICAM-1 modulator project, pilot screen (AID 2523;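 active means response below a set limit, under 55% cells CD8-positive and vesicle-bound, and CD8 cells' 90th-percentile brightness under 279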;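 on vesicle binding response: mean PE anti-B7-1 fluorescence of CD8+ cells relative to row control; 100% = QL9-loaded vesicles with DMSO vehicle in the same plate row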). The settings on record: 2C mouse CD8+ T cells, at 7 µM, stronger effect = lower value; double positive events: measured here: CD8+/vesicle+ event percentage.
In assay [2] the target is Integrin beta-1 (Homo sapiens) + Integrin alpha-4 (Homo sapiens) (UniProt P13612+P05556). Briefly: alpha4beta1 integrin LIBS antibody binding reduction – U937 cells, HUTS-21 mAb, flow cytometry, validation set, VLA-4 allosteric modulator project, pilot screen (AID 2674;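 active means inhibition above 50%, about 3 SD of the validation set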;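 further: antibody binding induced by the VLA-4 ligand LDV present at three times its Kd; 0% = LDV ligand with antibody and no compound and 100% = antibody without LDV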). The settings on record: HUTS-21 LIBS mAb binding, at 6.7 µM, stronger effect = higher value, binding induced by LDV ligand. (In flow cytometry, cells or beads pass a laser one at a time.)
Chain of Integrin beta-1 (Homo sapiens) + Integrin alpha-4 (Homo sapiens) (P05556 whole entry, looked up): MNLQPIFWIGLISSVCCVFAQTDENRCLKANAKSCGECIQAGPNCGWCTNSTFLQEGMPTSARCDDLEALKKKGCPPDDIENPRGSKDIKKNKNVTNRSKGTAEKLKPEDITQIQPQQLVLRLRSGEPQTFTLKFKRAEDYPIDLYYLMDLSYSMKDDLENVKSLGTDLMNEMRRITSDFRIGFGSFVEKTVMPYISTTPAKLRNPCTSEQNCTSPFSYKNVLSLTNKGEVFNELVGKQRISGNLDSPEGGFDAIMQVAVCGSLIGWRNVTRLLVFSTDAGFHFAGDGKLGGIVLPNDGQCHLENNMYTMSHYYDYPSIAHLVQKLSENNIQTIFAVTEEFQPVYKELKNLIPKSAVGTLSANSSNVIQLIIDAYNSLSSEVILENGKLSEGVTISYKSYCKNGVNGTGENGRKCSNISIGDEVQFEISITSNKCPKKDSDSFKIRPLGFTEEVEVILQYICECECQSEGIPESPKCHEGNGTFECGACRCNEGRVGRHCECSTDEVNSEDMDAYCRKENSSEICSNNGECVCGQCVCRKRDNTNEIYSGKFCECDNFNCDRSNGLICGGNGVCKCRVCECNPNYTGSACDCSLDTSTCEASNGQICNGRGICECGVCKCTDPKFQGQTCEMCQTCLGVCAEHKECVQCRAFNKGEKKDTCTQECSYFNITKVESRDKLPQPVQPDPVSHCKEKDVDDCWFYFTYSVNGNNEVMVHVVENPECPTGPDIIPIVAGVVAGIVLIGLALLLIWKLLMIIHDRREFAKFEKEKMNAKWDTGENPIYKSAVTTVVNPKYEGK
Chain of Integrin beta-1 (Homo sapiens) + Integrin alpha-4 (Homo sapiens) (P13612 whole entry, looked up): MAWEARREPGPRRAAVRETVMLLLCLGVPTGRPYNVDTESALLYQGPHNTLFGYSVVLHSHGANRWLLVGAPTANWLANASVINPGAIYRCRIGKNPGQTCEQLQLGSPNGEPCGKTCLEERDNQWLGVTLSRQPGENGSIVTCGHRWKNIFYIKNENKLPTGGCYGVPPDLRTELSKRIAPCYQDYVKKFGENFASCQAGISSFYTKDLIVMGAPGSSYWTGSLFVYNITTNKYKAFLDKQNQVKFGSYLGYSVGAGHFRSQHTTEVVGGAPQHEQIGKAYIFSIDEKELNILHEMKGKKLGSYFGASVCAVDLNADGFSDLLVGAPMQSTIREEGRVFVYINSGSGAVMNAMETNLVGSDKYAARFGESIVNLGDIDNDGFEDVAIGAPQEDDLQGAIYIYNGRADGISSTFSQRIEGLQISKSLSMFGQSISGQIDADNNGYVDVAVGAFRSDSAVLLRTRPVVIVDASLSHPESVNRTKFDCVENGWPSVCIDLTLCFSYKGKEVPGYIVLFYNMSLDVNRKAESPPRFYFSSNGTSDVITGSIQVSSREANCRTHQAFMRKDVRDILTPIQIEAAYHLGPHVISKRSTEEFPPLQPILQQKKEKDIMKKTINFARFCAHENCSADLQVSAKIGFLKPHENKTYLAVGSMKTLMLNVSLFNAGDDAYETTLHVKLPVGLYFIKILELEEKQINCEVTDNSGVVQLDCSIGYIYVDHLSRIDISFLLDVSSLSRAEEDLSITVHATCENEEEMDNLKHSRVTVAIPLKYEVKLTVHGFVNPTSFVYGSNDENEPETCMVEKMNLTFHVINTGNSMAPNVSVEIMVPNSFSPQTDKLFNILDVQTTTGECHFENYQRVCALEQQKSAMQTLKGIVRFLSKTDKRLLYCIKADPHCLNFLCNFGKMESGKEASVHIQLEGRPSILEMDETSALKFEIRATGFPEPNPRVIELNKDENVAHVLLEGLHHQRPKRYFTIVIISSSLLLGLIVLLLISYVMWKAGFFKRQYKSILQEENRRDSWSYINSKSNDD

Assay [3] in a line: calorie-restriction mimetic ROS inhibitors, yeast – validation compound set, pilot screen (AID 2706).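 Further: yeast exposed to compound for one week at 30 degrees C before staining; 100% = mean of all compound wells on the same plate.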 The settings on record: S. cerevisiae aging, superoxide DHE fluorescence; at 10 µM, stronger effect = lower value.
In assay [4] the target is Beta-adrenergic receptor kinase 1 (Homo sapiens) (UniProt P25098). In words: GRK2 binders displacing RNA aptamer, biochemical, validation, human GRK2, bead flow cytometry (AID 488806;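 active means aptamer binding inhibition above 30%, about 3 SD of noise from non-fluorescent compounds; inactive means inhibition at or below 30%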). The settings on record: bead-bound GRK2, FAM-aptamer displacement, at 10 µM, stronger effect = higher value.
Chain of Beta-adrenergic receptor kinase 1 (Homo sapiens) (P25098 whole entry, looked up): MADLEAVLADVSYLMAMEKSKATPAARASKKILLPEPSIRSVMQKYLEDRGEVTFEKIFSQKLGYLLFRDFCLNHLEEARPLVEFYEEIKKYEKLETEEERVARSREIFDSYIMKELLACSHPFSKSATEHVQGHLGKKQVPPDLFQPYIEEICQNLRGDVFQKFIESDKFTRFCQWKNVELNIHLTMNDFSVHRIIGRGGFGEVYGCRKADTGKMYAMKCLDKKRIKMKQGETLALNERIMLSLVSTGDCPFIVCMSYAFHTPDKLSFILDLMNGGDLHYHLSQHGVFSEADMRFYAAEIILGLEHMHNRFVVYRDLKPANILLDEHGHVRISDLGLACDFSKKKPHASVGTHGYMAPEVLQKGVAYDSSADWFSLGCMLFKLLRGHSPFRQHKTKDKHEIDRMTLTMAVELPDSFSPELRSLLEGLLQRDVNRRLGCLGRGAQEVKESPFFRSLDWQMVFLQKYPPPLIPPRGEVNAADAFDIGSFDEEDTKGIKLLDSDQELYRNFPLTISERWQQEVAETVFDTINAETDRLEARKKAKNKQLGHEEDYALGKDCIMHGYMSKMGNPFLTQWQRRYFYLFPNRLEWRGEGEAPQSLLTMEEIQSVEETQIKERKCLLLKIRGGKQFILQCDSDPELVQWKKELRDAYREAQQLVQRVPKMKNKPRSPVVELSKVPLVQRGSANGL
Assay [5] deals with Beta-2 adrenergic receptor (Homo sapiens) (UniProt P07550). Briefly: agonist-induced loss of surface beta2AR – cell-based, FAP fluorogen, flow cytometry, validation set, pilot screen (AID 504459;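 active means percent response above 42, roughly 3 SD of non-fluorescent test compounds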;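 further: agonist-driven loss of surface beta2AR via internalization measured by FAP dye flow cytometry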). The settings on record: Am2.2-beta2AR cells, at 10 µM, stronger effect = higher value.
Chain of Beta-2 adrenergic receptor (Homo sapiens) (P07550 whole entry, looked up): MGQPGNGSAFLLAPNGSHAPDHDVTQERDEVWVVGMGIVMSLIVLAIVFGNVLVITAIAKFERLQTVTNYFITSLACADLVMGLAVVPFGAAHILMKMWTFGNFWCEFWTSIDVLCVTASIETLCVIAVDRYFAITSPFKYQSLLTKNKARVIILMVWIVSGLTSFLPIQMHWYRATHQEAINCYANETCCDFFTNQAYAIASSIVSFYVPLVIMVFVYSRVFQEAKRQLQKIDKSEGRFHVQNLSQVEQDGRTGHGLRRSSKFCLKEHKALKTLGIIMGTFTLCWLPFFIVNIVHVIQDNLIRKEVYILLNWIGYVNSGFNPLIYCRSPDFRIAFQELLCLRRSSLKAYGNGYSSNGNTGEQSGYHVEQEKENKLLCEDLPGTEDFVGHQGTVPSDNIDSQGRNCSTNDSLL
In assay [6] the target is AP-2 complex subunit beta (Homo sapiens) (UniProt P63010). In words: beta-arrestin/AP2 interaction blockers – biochemical, validation set, GST-AP2 beads, flow cytometry, pilot screen (AID 504541;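 active means inhibition above 54%, about 3 SD of non-fluorescent compounds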;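 further: AP2 carries R879A mutation and is captured from E. coli lysate; bead-bound FITC arrestin peptide fluorescence measuring arrestin peptide binding to AP2; 0% = DMSO wells and 100% = excess unlabeled arrestin peptide control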). The settings on record: FITC arrestin peptide, at 10 µM, stronger effect = higher value, AP2 beta2 appendage fragment, R879A mutant.
Chain of AP-2 complex subunit beta (Homo sapiens) (P63010 whole entry, looked up, the tested form may be a part, one chain of several): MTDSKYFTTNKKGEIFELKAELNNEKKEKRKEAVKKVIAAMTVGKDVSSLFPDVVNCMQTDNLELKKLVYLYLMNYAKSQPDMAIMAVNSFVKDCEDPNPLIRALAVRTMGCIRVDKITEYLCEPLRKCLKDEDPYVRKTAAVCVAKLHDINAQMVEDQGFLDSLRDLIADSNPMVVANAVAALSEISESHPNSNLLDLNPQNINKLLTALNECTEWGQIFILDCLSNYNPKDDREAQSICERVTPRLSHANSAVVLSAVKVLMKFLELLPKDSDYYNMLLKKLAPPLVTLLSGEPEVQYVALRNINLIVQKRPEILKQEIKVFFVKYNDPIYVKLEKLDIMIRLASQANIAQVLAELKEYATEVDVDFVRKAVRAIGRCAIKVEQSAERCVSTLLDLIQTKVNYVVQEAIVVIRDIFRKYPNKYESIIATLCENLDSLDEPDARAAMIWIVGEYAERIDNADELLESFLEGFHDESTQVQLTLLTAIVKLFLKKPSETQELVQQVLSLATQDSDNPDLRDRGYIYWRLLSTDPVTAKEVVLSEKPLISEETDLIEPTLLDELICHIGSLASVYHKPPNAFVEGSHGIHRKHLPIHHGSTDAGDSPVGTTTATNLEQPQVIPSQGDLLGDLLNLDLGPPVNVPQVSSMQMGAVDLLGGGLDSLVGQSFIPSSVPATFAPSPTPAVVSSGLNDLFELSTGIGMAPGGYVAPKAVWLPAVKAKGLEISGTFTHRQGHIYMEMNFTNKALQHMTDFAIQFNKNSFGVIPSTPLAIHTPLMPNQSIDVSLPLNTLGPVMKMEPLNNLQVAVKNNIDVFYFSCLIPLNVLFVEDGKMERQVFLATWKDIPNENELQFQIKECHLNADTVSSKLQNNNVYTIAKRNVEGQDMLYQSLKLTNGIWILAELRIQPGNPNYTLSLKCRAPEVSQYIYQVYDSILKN
Assay [7] in a line: cytosolic pH regulators acting via V-ATPase – S. cerevisiae, pHLuorin, HTS validation (AID 504600; in the data active means response above about 15%;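 further: plate controls were DMSO for no effect and reference compound for full effect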). The settings on record: V-ATPase proton transport, at 10 µM, stronger effect = higher value.
The subject of assay [8] is anti-desmoglein-3 scFv antibody binding to human DSG3. Briefly: blockers of pathogenic pemphigus antibody–desmoglein-3 binding – biochemical, validation compound set, bead-based, flow cytometry, pilot screen (AID 588368;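 active means binding below the plate cutoff, the plate median minus 3 SD, with a reading above zero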;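 further: signal is the median channel fluorescence of bead-bound GFP antibody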). The settings on record: Protein G beads, DSG3-Fc, scFv-GFP binding, at 10 µM, stronger effect = lower value.
The nature of assay [9]: Nile Red efflux blockade in pump-expressing yeast – validation compound set, multiplex, phenotypic, pilot screen (AID 588506;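 active means efflux inhibition above 0.42, the validation set average plus 4 SD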;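 further: Nile Red retained in cells so higher fluorescence means more efflux inhibition; 0 = negative control wells and 1 = enniatin B 25 µM full block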). The settings on record: S. cerevisiae pump-expressing triplex, Nile Red efflux flow cytometry; at 10 µM; stronger effect = higher value; the pumps come from Candida albicans.
In assay [10] the target is ATP-binding cassette sub-family B member 6 (Homo sapiens) (UniProt Q9NP58). Briefly: blockers of ABCB6-driven porphyrin uptake – K562-ABCB6 cells, flow cytometry, validation set, pilot screen (AID 588550;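 active means inhibition above the screen-wide mean plus 3 SD, about 51%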;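 further: 0% = DMSO wells and 100% = benzethonium chloride 70 µM positive control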). The settings on record: K562-ABCB6 porphyrin accumulation, 1 h, at 10 µM, stronger effect = higher value.
Chain of ATP-binding cassette sub-family B member 6 (Homo sapiens) (Q9NP58 whole entry, looked up): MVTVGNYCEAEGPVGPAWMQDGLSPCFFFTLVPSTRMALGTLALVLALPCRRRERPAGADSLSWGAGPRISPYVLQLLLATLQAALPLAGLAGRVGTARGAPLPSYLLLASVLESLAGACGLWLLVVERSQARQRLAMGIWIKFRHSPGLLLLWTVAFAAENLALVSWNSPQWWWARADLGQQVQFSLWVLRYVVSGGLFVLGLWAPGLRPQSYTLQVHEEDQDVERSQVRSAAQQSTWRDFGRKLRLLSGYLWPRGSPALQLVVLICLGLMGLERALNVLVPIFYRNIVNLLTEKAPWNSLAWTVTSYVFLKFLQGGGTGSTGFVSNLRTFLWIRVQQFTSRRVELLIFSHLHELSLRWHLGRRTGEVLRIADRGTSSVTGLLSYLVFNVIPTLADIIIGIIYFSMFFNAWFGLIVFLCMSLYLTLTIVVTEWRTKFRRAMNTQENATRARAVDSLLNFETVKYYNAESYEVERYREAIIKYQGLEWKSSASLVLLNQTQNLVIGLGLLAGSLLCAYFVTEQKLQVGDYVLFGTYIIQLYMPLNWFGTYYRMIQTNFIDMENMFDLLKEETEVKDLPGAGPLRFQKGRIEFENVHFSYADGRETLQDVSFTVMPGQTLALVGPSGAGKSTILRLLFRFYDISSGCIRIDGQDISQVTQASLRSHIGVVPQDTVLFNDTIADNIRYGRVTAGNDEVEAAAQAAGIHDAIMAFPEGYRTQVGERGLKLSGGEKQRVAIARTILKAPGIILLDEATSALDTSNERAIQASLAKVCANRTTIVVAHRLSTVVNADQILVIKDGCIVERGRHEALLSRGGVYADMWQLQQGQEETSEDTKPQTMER
The nature of assay [11]: AML differentiation inducers, ER-HoxA9 marrow cells – cell-based, GFP/MAC1 double positive, flow cytometry, validation set, primary screen (AID 588685;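 active means differentiation response of at least 50%, scaled between solvent and reference control, from cells with both markers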;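 further: compound exposure lasts four days before antibody staining and flow analysis; 0% = DMSO wells and 100% = 5 µM fulvestrant positive control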). The settings on record: stronger effect = higher value, normalized: vehicle 0, fulvestrant 100.

For the compound `CC(=O)Nc1cc(O)cc(O)c1`, the double positive events in assay [1] stood at 60.5%. Further, the vesicle binding response in assay [1] was 189% (inactive). For the same compound, the inhibition in [2] was 11.9% (inactive); in assay [6], 0.4% (inactive); in assay [10], 6% (inactive). Further, the superoxide response (% of plate) in [3] was 99.3% (inactive). The aptamer binding inhibition in assay [4] was -2% (inactive). Further, the response was -0.41% (inactive) in assay [5] and -0.22% (inactive) in assay [7]. In assay [8], the binding (% of control) was 106% (inactive). Further, the efflux inhibition (fraction of control) in assay [9] is -0.06 (inactive). Besides, the differentiation response in assay [11] was 69.6% (active).
Turning to `COC(=O)c1cc(OC)c(OC)cc1NC(=O)Nc1ccc(OC)cc1OC`, the double positive events in assay [1] worked out at 58.5%. Further, the vesicle binding response in assay [1] was 105% (inactive). Besides, the values for the inhibition in [2], in assay [6] and in [10] were -14.5% (inactive), 11.9% (inactive) and 7% (inactive), respectively. In [3], the superoxide response (% of plate) is 82% (inactive). Besides, the aptamer binding inhibition in assay [4] was 0% (inactive). For the same compound, the response in assay [5] is 5.38% (inactive); in [7] it was -1.21% (inactive). Besides, in assay [8], the binding (% of control) was 100% (inactive). Further, in assay [9], the efflux inhibition (fraction of control) was -0.205 (inactive). Moreover, the differentiation response in assay [11] was 13% (inactive).
For `COc1ccc(N2C(=O)C3CCCN3C2=O)cc1` (stereo unspecified), the double positive events in assay [1] worked out at 61.6%. Also, the vesicle binding response in assay [1] is 146% (inactive). Moreover, the inhibition in assay [2] is -1.79% (inactive); in [6], 9.15% (inactive); in assay [10] it was 7% (inactive). The superoxide response (% of plate) in assay [3] is 98.7% (inactive). Moreover, in assay [4], the aptamer binding inhibition was -1% (inactive). Further, the response is 7.47% (inactive) in assay [5] and 1.78% (inactive) in assay [7]. The binding (% of control) in assay [8] was 102% (inactive). The efflux inhibition (fraction of control) in assay [9] was 0.12 (inactive). Moreover, in assay [11], the differentiation response is 2.4% (inactive).
In assay [1], `CC(C)=CCCC(C)CN1CCC(N2CCC(C(=O)N3CCCC3)CC2)CC1` (stereo unspecified) gave a double positive events of 66.5%. Besides, in [1], the vesicle binding response is 278% (inactive). Also, the inhibition in assay [2] is -11.3% (inactive); in assay [6], -10.9% (inactive); in assay [10] it was 5% (inactive). Also, in assay [3], the superoxide response (% of plate) is 93.3% (inactive). Moreover, the aptamer binding inhibition in assay [4] was -12% (inactive). Moreover, the response in assay [5] was 35% (inactive); in assay [7] it was -0.07% (inactive). Moreover, in assay [8], the binding (% of control) is 106% (inactive). The efflux inhibition (fraction of control) in [9] is -0.03 (inactive). For the same compound, in assay [11], the differentiation response was -7.2% (inactive).
Consider `CC(=O)C1=C(NC(=O)c2ccc(C(F)(F)F)cc2)C[C@@H]2[C@H]1C2(C)C`, for which, in [1], the double positive events was 60%. The vesicle binding response in assay [1] is 129% (inactive). Besides, the inhibition in assay [2] was -3.77% (inactive); in [6], 6.52% (inactive); in [10], -1% (inactive). Besides, the superoxide response (% of plate) in assay [3] is 99% (inactive). For the same compound, the aptamer binding inhibition in assay [4] is 3% (inactive). Moreover, the response in [5] was 0.35% (inactive); in [7], -6.14% (inactive). In addition, in assay [8], the binding (% of control) is 101% (inactive). Moreover, in assay [9], the efflux inhibition (fraction of control) was 0.28 (inactive). Besides, the differentiation response in assay [11] was -17.7% (inactive).
`CCC(=O)c1ccc(O)cc1` yielded a double positive events in assay [1] of 72%. The vesicle binding response in assay [1] is 882% (inactive). The values for the inhibition in assay [2], in assay [6] and in assay [10] were -6.68% (inactive), -11.7% (inactive) and 19% (inactive), respectively. Further, in [3], the superoxide response (% of plate) is 87.9% (inactive). Moreover, the aptamer binding inhibition in assay [4] is 3% (inactive). Further, the results for the response in assay [5] and in assay [7] were -7.88% (inactive) and 3.37% (inactive), respectively. Moreover, the binding (% of control) in assay [8] was 94.5% (inactive). Further, the efflux inhibition (fraction of control) in assay [9] was -0.14 (inactive). Also, the differentiation response in assay [11] is 10% (inactive).
Consider `CCC12CN3CC(CC)(CN(C1)C31C(=O)N(C)c3ccc(C)cc31)C2=O` (stereo unspecified), for which the double positive events in [1] was determined as 59.5%. Further, in assay [1], the vesicle binding response was 181% (inactive). The inhibition in [2] is -2.82% (inactive); in assay [6], 0.32% (inactive); in [10], -1% (inactive). Moreover, the superoxide response (% of plate) in assay [3] was 94.6% (inactive). Moreover, the aptamer binding inhibition in assay [4] was -3% (inactive). Also, the response was -18.8% (inactive) in [5] and 4.91% (inactive) in assay [7]. Moreover, in [8], the binding (% of control) is 102% (inactive). Besides, in assay [9], the efflux inhibition (fraction of control) is 0 (inactive). In [11], the differentiation response was -10.9% (inactive).
`CC1(C)CC(=O)C(C2(O)C(=O)Nc3ccccc32)CO1` (stereo unspecified) had a double positive events in assay [1] of 69%. Moreover, the vesicle binding response in assay [1] was 183% (inactive). In addition, the values for the inhibition in assay [2], in assay [6] and in [10] were 11.7% (inactive), 0.15% (inactive) and 12% (inactive), respectively. Besides, in assay [3], the superoxide response (% of plate) is 92.3% (inactive). For the same compound, in [4], the aptamer binding inhibition was 3% (inactive). Also, the response in assay [5] was 7.56% (inactive); in assay [7], 2.36% (inactive). Also, the binding (% of control) in assay [8] was 105% (inactive). In assay [9], the efflux inhibition (fraction of control) was 0.12 (inactive). Besides, the differentiation response in assay [11] was -16.8% (inactive).
In turn, `O=C(CCCC(=O)OCC1CCCO1)OCC1CCCO1` (stereo unspecified) came in with a double positive events in [1] of 65.5%. For the same compound, the vesicle binding response in assay [1] is 131% (inactive). Besides, the inhibition in [2] is 4.52% (inactive); in assay [6], -6.03% (inactive); in assay [10], 15% (inactive). Further, the superoxide response (% of plate) in assay [3] was 93.2% (inactive). Besides, the aptamer binding inhibition in [4] was -3% (inactive). For the same compound, the response is 2.91% (inactive) in assay [5] and 2.81% (inactive) in assay [7]. Also, the binding (% of control) in assay [8] was 99.4% (inactive). Besides, the efflux inhibition (fraction of control) in [9] was -0.02 (inactive). For the same compound, in assay [11], the differentiation response is 2.46% (inactive).
The compound `COc1ccc2cc[nH]c2c1` registered a double positive events in assay [1] of 67.5%. Further, in [1], the vesicle binding response was 407% (inactive). Also, the inhibition was -5.38% (inactive) in assay [2], -3.08% (inactive) in assay [6] and 5% (inactive) in [10]. The superoxide response (% of plate) in [3] was 104% (inactive). Moreover, the aptamer binding inhibition in assay [4] is 2% (inactive). The response is -20.2% (inactive) in [5] and 0.61% (inactive) in [7]. Besides, in [8], the binding (% of control) is 103% (inactive). For the same compound, the efflux inhibition (fraction of control) in assay [9] was 0 (inactive). In addition, the differentiation response in [11] is -10.9% (inactive).
`C/C(NC(=O)c1cccs1)=C1\C(=O)C[C@@H]2[C@H]1C2(C)C`: the double positive events in assay [1] was 56.1%. Also, the vesicle binding response in assay [1] was 193% (inactive). In addition, the inhibition in assay [2] was 0.59% (inactive); in assay [6], -13% (inactive); in assay [10] it was 9% (inactive). For the same compound, the superoxide response (% of plate) in assay [3] is 102% (inactive). Also, in [4], the aptamer binding inhibition was -8% (inactive). For the same compound, the response was -39.8% (inactive) in assay [5] and -6.85% (inactive) in assay [7]. Moreover, the binding (% of control) in assay [8] is 105% (inactive). In addition, the efflux inhibition (fraction of control) in assay [9] is -0.04 (inactive). Besides, the differentiation response in [11] is -11.9% (inactive).
The compound `CC(=O)Oc1ccc(C2OC(=O)c3ccccc3N2C(C)=O)cc1` (stereo unspecified) returned a double positive events in [1] of 63.2%. Besides, the vesicle binding response in assay [1] is 146% (inactive). Also, the inhibition was 19% (inactive) in [2], 0.53% (inactive) in assay [6] and 8% (inactive) in [10]. Further, in assay [3], the superoxide response (% of plate) was 98.4% (inactive). Further, the aptamer binding inhibition in assay [4] is 1% (inactive). Moreover, the response in [5] is 15.3% (inactive); in assay [7], -2.98% (inactive). Besides, the binding (% of control) in [8] is 98.1% (inactive). Moreover, the efflux inhibition (fraction of control) in assay [9] is 0.03 (inactive). The differentiation response in assay [11] is -4.57% (inactive).
In assay [1], `O=c1[nH]cnc2c1ncn2[C@@H]1O[C@H](CO)[C@@H](O)[C@H]1O` yielded a double positive events of 62%. Moreover, the vesicle binding response in assay [1] was 140% (inactive). Moreover, the figures for the inhibition in assay [2], in assay [6] and in [10] were -15.6% (inactive), -10.3% (inactive) and 5% (inactive), respectively. For the same compound, the superoxide response (% of plate) in assay [3] was 86.8% (inactive). Moreover, the aptamer binding inhibition in assay [4] is 2% (inactive). For the same compound, the response in assay [5] was -18% (inactive); in [7], -0.11% (inactive). In addition, the binding (% of control) in assay [8] was 106% (inactive). The efflux inhibition (fraction of control) in assay [9] is 0.12 (inactive). Moreover, the differentiation response in assay [11] is -7.94% (inactive).

Broadly, the inhibition is the drop in the measured response relative to a control, in per cent.

The record behind these values is PubChem BioAssay.
